# Results: PubChem BioAssay (NCATS)
# “And” between values parts separate entries of the source, which are not always exact repeats. Equal values may be shown once. Results filed as inconclusive are left out. A number with no mark means an inactive call. The source made the active and inactive calls. Calls follow the shape of the dose curve; as a rule, active = well fitted activation curve with a large enough effect; inconclusive = small, poorly fitted or top-dose-only effect; inactive = no such curve, though single readings can be large or run the other way.
# Target: Cellular tumor antigen p53 (Homo sapiens) (UniProt P04637)
# Assay: Primary qHTS for small molecule compounds that upregulate eGFP-tagged delta133p53alpha (in N-terminal) cells. (AID 2060322); also: nearly all actives have a fitted effect of over 75% in size;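 as to activation: series mostly up to about 56 µM; 0% = DMSO vehicle and 100% = reference activator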
# Conditions: NCI-H358 eGFP-delta133p53alpha fluorescence, 24 h; activation: hits give high values
# In short: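 NCI-H358 cells pre-induced 24 h with 10 ng/ml doxycycline to express N-terminal eGFP-delta133p53alpha, then dosed 24 h at 37C without doxycycline; fixed, Hoechst-stained, GFP intensity by laser scanning cytometry, normalized to DMSO (0%) and 57.5 uM 5-azacytidine (100%).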
# Potency is read from the fitted curve at half-maximal effect.
# Sequence of Cellular tumor antigen p53 (Homo sapiens) (P04637 whole entry, looked up): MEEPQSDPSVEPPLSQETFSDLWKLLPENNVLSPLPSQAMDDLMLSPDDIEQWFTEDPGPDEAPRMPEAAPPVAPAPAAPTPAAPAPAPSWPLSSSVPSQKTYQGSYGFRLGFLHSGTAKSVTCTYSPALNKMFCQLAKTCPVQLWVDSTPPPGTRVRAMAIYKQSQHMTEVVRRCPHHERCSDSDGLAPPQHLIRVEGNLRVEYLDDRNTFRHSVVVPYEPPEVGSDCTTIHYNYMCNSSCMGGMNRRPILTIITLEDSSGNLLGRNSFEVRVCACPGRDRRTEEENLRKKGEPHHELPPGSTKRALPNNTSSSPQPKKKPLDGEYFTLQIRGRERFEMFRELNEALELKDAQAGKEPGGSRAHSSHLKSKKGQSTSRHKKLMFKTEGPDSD
SMILES,activation,Potency
CCOC(=O)Nc1ccc(NCc2ccc(F)cc2)cc1N,-10.3% and -0.955%,–
C=C1[C@@]23C(=O)O[C@H](C)[C@]24O[C@@]2(C(=C)[C@]5(C=CC(=O)OC5(C)C)CC[C@]32C)[C@H](O)[C@@]1(C)OC4=O,13%,–
Cc1ccccc1-n1c(Cn2cnc3c(N)ncnc32)nc2cccc(C)c2c1=O,46.4% and -16.1%,–
CC(=O)OCC1=C(C(=O)O)N2C(=O)[C@@H](N)[C@H]2SC1,19.8% and -5.67%,–
CCC1CC2CN3CCc4c([nH]c5ccccc45)C(C(=O)OC)(C2)C13 (centres undefined),3.05%,–
CN(C)[C@@H]1C(=O)C(C(N)=O)=C(O)[C@@]2(O)C(=O)C3=C(O)c4c(O)ccc(Cl)c4[C@@](C)(O)C3C[C@@H]12 (some centres undefined),–,23.9 µM (active)
O=C(N[C@@H](COc1ccc2[nH]c(=O)[nH]c2c1)c1ccccc1)c1cccn(Cc2ccc(F)c(F)c2)c1=O,–,30.6 µM (active)
CCNC(=O)C[C@@H]1N=C(c2ccc(Cl)cc2)c2cc(OC)ccc2-n2c(C)nnc21,-15.8% and 11.6%,–
C/C=C(/C)C(=O)O[C@H]1C(C)=C2[C@H]([C@@H]1OC(=O)CCCCCCC)[C@@](C)(OC(C)=O)C[C@H](OC(=O)CCC)[C@@]1(O)[C@H]2OC(=O)[C@@]1(C)O,–,33.8 µM (active)
CC(C)[C@H](NC(=O)c1nn(Cc2ccc(F)cc2)c2ccccc12)C(N)=O,-6.68%,–
C[C@H](Nc1ncnc2nc[nH]c12)c1nc2ccc(F)cc2c(=O)n1-c1ccccc1,11.6%,–
FC(F)(F)c1ccc(N2CCNCC2)nc1Cl,-26.3%,–
O=C(C[C@@H]1NCCC[C@H]1O)Cn1cnc2ccccc2c1=O,–,0.239 µM (active)
CN1C(=O)[C@]23CC4C(C)(C)[C@@]5(C[C@@]41CN2CC[C@@]3(C)O)C(=O)Nc1c5ccc2c1OC=CC(C)(C)O2 (some centres undefined),-19.1%,–
C[C@]12CC[C@@H]3c4ccc(OC(=O)N(CCCl)CCCl)cc4CC[C@H]3[C@@H]1CC[C@@H]2OP(=O)(O)O,-2.49% and -2.33%,–
COc1ccc2c3c([nH]c2c1)C(C=C(C)C)N1C(=O)C2CCCN2C(=O)C1C3 (centres undefined),-3.82%,–
c1cncc(OC[C@@H]2CCN2)c1,-4.3%,–
C[C@@H]1O[C@@H](O[C@H]2CC[C@@]3(C)C(CC[C@@H]4C3CC[C@]3(C)[C@@H](C5=CC(=O)OC5)CC[C@]43O)C2)[C@H](O)[C@H](O)[C@H]1O (some centres undefined),–,1.65 µM (active)
COc1ccc2c(c[n+](C)c3c4cc5c(cc4ccc23)OCO5)c1OC,–,43.2 µM (active)
C#C[C@]1(O)C=C[C@H]2[C@@H]3CCC4=CC(=O)CC[C@@H]4[C@H]3CC[C@@]21CC,10.7%,–

SMILES,activation,Potency
CN[C@@H]1C[C@H]2O[C@@](C)([C@@H]1OC)n1c3ccccc3c3c4c(c5c6ccccc6n2c5c31)C(=O)NC4,–,0.426 µM (active)
NC(=O)[C@@H](CC1CC1)[C@@H](CCC(F)(F)F)C(=O)N[C@H]1N=C(c2ccccc2)c2cccc(F)c2NC1=O,-1.79%,–
O=C(NCC1CCOCC1)c1cnc(Nc2ccc(Cl)cc2Cl)nc1C(F)(F)F,-5.35% and 9.55%,–
O=C(O)CNC(=O)c1c(O)c2ccccc2n(Cc2ccccc2)c1=O,-9.57% and 9.82%,–
C/C=C(\C)C(=O)OC1CC2C(CC=C3CC(OC4CC(OC)C(OC5CC(OC)C(OC6OC(C)C(OC7OC(CO)C(O)C(O)C7O)C(OC)C6O)C(C)O5)C(C)O4)CCC32C)C2(O)CCC(C(C)=O)C12C (centres undefined),-6.25%,–
Clc1ccc(N2C[C@H]3CC[C@@H](C2)N3)nn1,-0.333%,–
CC12Cc3cn[nH]c3C=C1CCC1C2CCC2(C)C1CCC2(C)O (centres undefined),8.33%,–
CCC(C)/C=C(C)/C=C/C1=CC2=C(Cl)C(=O)C(C)(OC(C)=O)C(=O)C2=CO1 (centres undefined),-16%,–
O=C(Oc1ccc([N+](=O)[O-])cc1)N1CCC(C(O)(c2ccc3c(c2)OCO3)c2ccc3c(c2)OCO3)CC1,9.18% and -1.67%,–
CNC(=O)c1ccc(N2C(=S)N(c3ccc(C#N)c(C(F)(F)F)c3)C(=O)C23CCC3)cc1F,38.4% and -8.11%,–
Cc1cc(SCc2sc(-c3ccc(C(F)(F)F)c(F)c3)nc2C)ccc1OCC(=O)O,-16% and 31%,–
Cc1cccc(NC(=O)c2ccc(C(F)(F)F)cc2C(=O)O)n1,1%,–
CCCCOC(=O)c1ccnc2cc(C(OCCN3CCCCC3)c3ccccc3Cl)sc12 (centres undefined),25.7%,–
CC(C)=C1CC[C@]23CO[C@H](C2)[C@@](O)(C(=O)O)CCC13 (some centres undefined),-4.58%,–
CC(=O)O[C@H]1CC[C@H]2[C@@H]3CC[C@H]4CC(=O)C=C(C)[C@]4(C)[C@H]3CC[C@]12C,-6.33%,–
CC(C)OC(=O)c1ccnc2cc(C(OCCN3CCCCC3)c3ccccc3Cl)sc12 (centres undefined),-11.2%,–
CC1(N2CCC(n3c([C@@H]4CCCNC4)nc4ccccc43)CC2)CCCCCCC1,44.9% and 4.3%,–
CNc1ccc2oc(C[C@H]3O[C@@]4(CC[C@H]3C)O[C@H](C(C)C(=O)c3ccc[nH]3)[C@H](C)C[C@H]4C)nc2c1C(=O)O (some centres undefined),–,19 µM (active)
COc1cc(C)[nH]c(=O)c1CNC(=O)c1c(C)n([C@H](C)C2CCOCC2)c2ccccc12,-8.11%,–
